Source: PubChem (National Center for Advancing Translational Sciences (NCATS))
In the library only some 2.2% were active in any assay of this set; here they are far more common.
Vaccinia Venus – vaccinia inhibition (Venus reporter) | Potency, µM (doses to about 36.5 µM), hits mostly inhibitors | hit rate 0.46% among 330,000 | Vaccinia virus Venus reporter expression, fluorescence; calls by dose curve; tested in A549 cells; further: nearly all actives have a fitted effect of over 30% in size
Vaccinia mCherry – inhibitors of vaccinia virus infection (mCherry reporter signal); Vaccinia virus mCherry reporter infection, fluorescence; Potency, µM (doses to about 36.5 µM), most hits filed as inhibitors; hit rate 0.63% among 310,000; AID 720579; calls by dose curve; tested in A549 cells; further: nearly all actives have a fitted effect of over 35% in size
FBPA Giardia inh – blocks Giardia fructose-bisphosphate aldolase activity; A8B2U2; purified Giardia FBPA; Potency, µM (series often up to 59.6 µM), actives largely listed as inhibitors; hit rate 0.71% among 290,000; active means well fitted inhibition curve with a large enough effect; inconclusive means small, poorly fitted or top-dose-only effect, or effect the other way; further: nearly all actives have a fitted effect of over 55% in size
Target sequence (A8B2U2 whole entry, looked up): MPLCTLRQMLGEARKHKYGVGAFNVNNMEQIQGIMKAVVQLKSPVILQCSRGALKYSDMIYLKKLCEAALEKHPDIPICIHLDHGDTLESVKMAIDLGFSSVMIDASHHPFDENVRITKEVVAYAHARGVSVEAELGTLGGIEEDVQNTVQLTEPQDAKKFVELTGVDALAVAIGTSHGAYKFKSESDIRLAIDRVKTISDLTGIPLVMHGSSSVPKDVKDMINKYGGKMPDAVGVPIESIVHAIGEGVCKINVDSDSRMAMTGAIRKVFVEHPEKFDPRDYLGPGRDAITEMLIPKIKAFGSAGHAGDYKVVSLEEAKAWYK
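40 nM FBPA preincubated 10 min at RT with compound (up to 57.5 uM final), then substrate plus GAPDH/TPI/NAD/arsenate coupling and diaphorase/resazurin added. Fluorescence read after 20 min at RT, 525/598 nm.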
FMDV inh – blocks foot and mouth disease virus | Potency, µM (series often up to 57.9 µM), most hits filed as inhibitors | hit rate 1.2% among 410,000 | FMDV antiviral cell-based qHTS; calls by dose curve; tested in HEK293T cells; further: read-out not given here; nearly all actives have a fitted effect of over 45% in size
Hits are given with their value; 0 = inactive; ? = inconclusive; - = not tested or not shown; [ ] = remark or other dose.

SMILES | Vaccinia Venus | Vaccinia mCherry | FBPA Giardia inh | FMDV inh
Cn1c(=O)c2c(nc(NCc3ccco3)n2C)n(C)c1=O | 0 | 0 | 0 | -
COc1ccc(-n2nnc3c(SC(C(C)=O)C(=O)N(C)C)ncnc32)cc1 (stereo not drawn) | - | - | - | 31.6µM
CCS(=O)(=O)c1cc([N+](=O)[O-])c(Sc2ccccc2NC(C)=O)s1 | 0[7.34 µM] | 0[7.34 µM] | 0 | 15.8µM
O=C(CN1CCC(c2nc3ccccc3s2)CC1)NCc1cccs1 | ? | 0 | 0 | 15.8µM
CCN(CC)S(=O)(=O)c1cc(NC(=O)C2CC(=O)N(Cc3ccccc3)C2)ccc1Cl (stereo not drawn) | - | - | - | 11.2µM
Cc1ccccc1C1(CC(=O)N2CCCC(C)C2)CC(=O)N(Cc2cccnc2)C1=O (stereo not drawn) | 0 | 0 | - | 0
Cc1cc(C)c2c(C)ccnc2c1 | 0 | 0 | - | -
COC(=O)c1nc2ccc(N3CCOCC3)cc2c(C)c1C(=O)OC | 0 | 0 | 7.92µM | 0
O=C(c1ccc(S(=O)(=O)c2ccc(F)cc2)c([N+](=O)[O-])c1)N1CCCCCC1 | ? | 0 | 0 | 12.6µM
O=C(C[N+]1(CCO)CCOCC1)c1ccc2ccccc2c1 | 0 | 0 | - | -
CCCn1c(SCC(=O)c2ccc3c(c2)OCCO3)n[nH]c1=O | 0 | 0 | 0 | 0
Cc1ccc2c(c1)CN(CCNC(=O)C(C)Oc1ccccc1)CC(C)O2 (stereo not drawn) | 0 | 0 | - | 0
O=C(Nc1ccc(OC(F)F)c(Cl)c1)Nc1ccc2c(c1)OCO2 | - | - | 0 | 0
Cc1ccc2nc(SCC(=O)NCC3Cc4cc(-c5ncccc5C)ccc4O3)[nH]c2c1 (stereo not drawn) | 0 | 0 | - | 0
COc1cccc(Cc2nc3cccnc3n2C2CCN(C(=O)c3n[nH]c4c3CCCC4)CC2)c1 | 0 | 0 | - | 0
COc1ccc(CN2CCC(n3cc(C(=O)N4CCCC4)nn3)CC2)c(OC)c1C | 0 | 0 | - | 0
CCc1cc(C(=O)NCC2Cc3cc(-c4ccccc4C(C)=O)ccc3O2)no1 (stereo not drawn) | 0 | 0 | - | 0
O=C(NC(c1ccccc1)C(Cl)Cl)c1ccccc1 (stereo not drawn) | 0 | 0 | 0 | 0
Cc1ccc2nc(CNC(=O)c3cc(NC(=O)c4ccccc4)cc4ncn(C5CCCC5)c34)cn2c1 | 0 | 0 | - | 0
COCC1CCCN(Cc2ccc3c(c2)CN(C(=O)c2sc(C)nc2C)CCO3)C1 (stereo not drawn) | 0 | 0 | - | 0
NC(=O)c1ccsc1NC(=O)COC(=O)/C=C/c1ccccc1[N+](=O)[O-] | 0 | 0 | - | 32µM
OCCC1CN(Cc2c(O)ccc3ccccc23)CCN1CCc1ccccc1 (stereo not drawn) | 0 | ? | 19.9µM | 0
Cc1ccc(NC(=O)c2ccc(-n3nncc3-c3ccccc3)cc2)cc1 | 0 | 0 | - | -
CN(C)c1ccc(C(=S)N2CCN(c3ccc([N+](=O)[O-])cc3)CC2)cc1 | 0 | ? | 7.92µM | 0
Oc1ccc(C[C@@H]2CNCCN2CCc2cc(C(F)(F)F)cc(C(F)(F)F)c2)cc1 | 10µM | 14.1µM | - | 0
SMILES | Vaccinia Venus | Vaccinia mCherry | FBPA Giardia inh | FMDV inh
Cc1cc(CN2CCCC(C(=O)Nc3cccc(-n4cccn4)c3)C2)cc(C)c1O (stereo not drawn) | 0[7.34 µM] | 0[7.34 µM] | 0 | ?
N#Cc1c(N)n(-c2ccc(N)cc2)c2nc3ccccc3nc12 | 0 | 0 | 0 | 0
CN(C(Cc1ccc(OS(=O)(=O)c2cccc3cnccc23)cc1)C(=O)N1CCN(c2ccccc2)CC1)S(=O)(=O)c1cccc2cnccc12 (stereo not drawn) | 0 | 0 | - | 0
CSc1nnc(NC(=O)c2nc(S(=O)(=O)Cc3cccc(C)c3)ncc2Cl)s1 | 0 | 0 | - | 5.62µM
O=C(C[n+]1ccnc2ccccc21)c1ccc(Br)cc1 | 0 | 0 | - | -
O=S(=O)(c1cccc(-c2nnc(SCc3nc4ccccc4s3)o2)c1)N1CCOCC1 | ? | 12.6µM | 0 | 0
COc1ccccc1C(=O)N1c2ccccc2C(C)(c2ccc(Cl)cc2)CC1(C)C (stereo not drawn) | 0 | 0 | - | ?
Cc1cccc(C(=O)NC(=S)Nc2c(C)n(C)n(-c3ccccc3)c2=O)c1 | 0 | 0 | - | 0
O=C(Nc1ccc(CN2CCOCC2)cc1)c1ccc(Cl)cc1 | - | - | 0 | 0
O=C(Nc1cccc(-n2cccn2)c1)C1CCCN(Cc2cc3ccccc3[nH]2)C1 (stereo not drawn) | 0 | 12.6µM | 0 | 0
COc1ccc(NC(=O)c2cc(Br)ccc2Cl)c([N+](=O)[O-])c1 | 0 | 0 | 0 | 0
Nc1ccc2ncccc2c1 | - | - | 2.23µM | 0
Cc1sc2ncnc(N3CCC(C(=O)N(C)CC(=O)Nc4ccc(Cl)c(C(F)(F)F)c4)CC3)c2c1C | ? | 10µM | - | ?
Cc1sc2ncnc(N3CCC(C(=O)NNC(=O)c4ccc(Cl)cc4)CC3)c2c1C | 0 | 0 | - | 25.1µM
CCCC[C@H]1COCCS(=O)(=O)N1Cc1ccc(C)cc1 | 2.24µM | ? | 0 | 0
COc1cccc(C2(CC(=O)N3CCC(c4nc5ccccc5o4)CC3)CC(=O)N(C)C2=O)c1 (stereo not drawn) | 0 | 0 | - | 0
Cc1cc2ncn(/N=C/c3ccc([N+](=O)[O-])s3)c2cc1C | ? | ? | 0 | 0
CC(C)CC(NC(=O)OCc1ccccc1)C(=O)NC(Cc1ccccc1)C(=O)CCl (stereo not drawn) | 0 | 0 | - | 25µM
CC(=NNc1nc2ccccc2s1)c1ccncn1 | ? | 2.8µM | - | 0
Cc1sc2ccccc2[n+]1Cc1ccccc1 | 0 | 0 | - | -
CC(C)(C)N(NC(=O)Nc1ccc(Cl)c(Cl)c1)C(=O)c1ccccc1 | 13µM | 0[1.46 µM] | 0 | ?
Cn1nc([N+](=O)[O-])nc1S(C)(=O)=O | 0 | ? | ? | ?
Cc1sc2ccccc2[n+]1CCCC[n+]1c(C)sc2ccccc21 | ? | 2.82µM | - | -
Cc1cnc2c(C)cccc2c1/C=C/c1ccc(N(C)C)cc1 | 0 | 0 | - | -
COc1ccc(CN(Cc2ccccc2)C(=O)Nc2ccccc2)cc1COc1ccc(NC(C)=O)cc1 | 0 | 0 | - | -
SMILES | Vaccinia Venus | Vaccinia mCherry | FBPA Giardia inh | FMDV inh
Cc1cccc(N/N=C(\C(N)=O)C2=NC(C)(C)Cc3ccccc32)c1 | ? | ? | 0 | 25.1µM
Cc1ccc(-n2c(-c3ccc(Br)cc3)c[n+]3c2CCc2ccc4cccnc4c2-3)cc1 | - | - | - | 1.12µM
Cc1nnsc1C(=O)N/N=C/c1ccc2ccccc2c1O | ? | 2.24µM | 0 | ?
CC(=O)c1ccc(NC(=O)c2ccc(C)c(S(=O)(=O)N3CCOCC3)c2)cc1 | 0 | 0 | 0 | ?
Cc1ccc(C(=O)Nc2cccc([N+](=O)[O-])c2)cc1S(=O)(=O)Nc1ccc(C(=O)O)cc1 | 0 | 0 | 0 | 0
COc1cccc(-c2nnc3sc(C4CCCCC4)nn23)c1 | - | - | 0 | 0
CCn1c(-c2cccnc2)nc2cc(NC(=O)COC)cc(C(=O)N3CCOc4ccccc4C3)c21 | 0 | 0 | - | 0
CC1(C)CC[C@]2(C(=O)n3ccnc3)CC[C@]3(C)[C@H](C(=O)C=C4[C@@]5(C)C=C(C#N)C(=O)C(C)(C)[C@@H]5CC[C@]43C)[C@@H]2C1 | 0 | 0 | - | 1.41µM
Cc1cc(C(=O)CSc2nc3ccc(Cl)cc3[nH]2)c(C)n1CC1CCCO1 (stereo not drawn) | 0 | ? | 0 | 14µM
O=C1NC[C@H](c2ccccc2)N(CCCCC2CCCCC2)C1=O | ? | 2.24µM | - | 0
Cn1ncc2c(N3CCC(Cc4ccccc4)CC3)ncnc21 | 0 | 0 | 0 | 20µM
COc1cc(-c2ccc3oc(-c4ccsc4)cc3c2)cc(OC)c1OC | 14.1µM | ? | - | 0
Oc1c(C(Nc2cccc(C(F)(F)F)c2)c2cccnc2)ccc2cccnc12 (stereo not drawn) | 0 | 0 | ? | 0
COC(=O)c1ccc(NC(=O)c2ccc(CN3CCOCC3)cc2)cc1 | 0 | 0 | 0 | 22.4µM
